# In ChEMBL document CHEMBL3988442, “University of Dundee, Small-Polar-MMV Screening Library” (2021):
# In all, about 66,000 compounds went through this assay and about 960 (1.5%) showed an effect of 50% or more. The sample as a whole holds a higher share of strong results than the screen did.
# Test system: Trypanosoma brucei
# Assay: Trypanosoma brucei 72 hour study
# Format: functional, organism-based
# Parameters: scale not given: in the data most compounds retested in dose-response had high values
structure (smiles),measurement,setting,value
O=C(c1cscn1)N1C[C@H]2CCC[C@@]2(COCc2ccccn2)C1,Percent Effect,"30.3 µM, […]",-7.729%
Cc1cccc(CNC(CN2CCN(C)CC2)c2ccccc2)c1 (centres undefined),Percent Effect,"30 µM, 30.03 µM",38.01%
COc1cccc(CNC(CN2CCN(C)CC2)c2ccccc2)c1 (centres undefined),Percent Effect,"30 µM, 30.03 µM",-23.58%
CN1CCN(CC(NCc2cccc(O)c2)c2ccccc2)CC1 (centres undefined),Percent Effect,"30 µM, 30.03 µM",100.4%
Cc1ccc(CNC(CN2CCN(C)CC2)c2ccccc2)cc1 (centres undefined),Percent Effect,"30 µM, 30.03 µM",0.9317%
Cc1ccc(CNC(CN2CCN(C)CC2)c2ccccc2)cc1C (centres undefined),Percent Effect,"30 µM, 30.03 µM",57.4%
CN1CCN(CC(NCc2ccc(F)c(F)c2)c2ccccc2)CC1 (centres undefined),Percent Effect,"30 µM, 30.03 µM",-11.08%
Cc1noc(C)c1CNCC1Cn2nncc2CO1.O=C(O)C(F)(F)F (centres undefined),Percent Effect,"30.3 µM, […]",-105.3%
COCC1CN(C(=O)CS(C)(=O)=O)Cc2ncn(CC3CC3)c21 (centres undefined),Percent Effect,"30.3 µM, […]",-30.37%
C1CCN(CCO[C@@H]2CC[C@H]3[C@H]2OCCN3CC2CCOCC2)C1.O=C(O)C(F)(F)F.O=C(O)C(F)(F)F,Percent Effect,"30 µM, 30.03 µM",-27.36%
Cc1ncsc1-c1nnc(C2CCN(Cc3ccccc3F)CC2)o1,Percent Effect,"30.3 µM, […]",-22.5%
CNCc1ccc([C@@H]2CN(C(C)=O)C[C@H]2C(=O)N(C)C)cc1.Cl,Percent Effect,"30.3 µM, […]",-5.387%
CN(C)CCN1CCC2(CCN(C(=O)c3ccncc3)CC2)C1=O.O=C(O)C(F)(F)F.O=C(O)C(F)(F)F,Percent Effect,"30.3 µM, […]",-21.17%
CN1CCOCC12CCN(Cc1ccoc1)CC2.O=C(O)C(F)(F)F.O=C(O)C(F)(F)F,Percent Effect,"30.3 µM, […]",-44.43%
COc1ncc(-c2c(C#N)c(N)nc3c2CCc2[nH]ccc2-3)cn1,Percent Effect,"30.3 µM, […]",-6.46%
Cc1n[nH]c(C)c1-c1c(C#N)c(N)nc2c1CCc1[nH]ccc1-2,Percent Effect,"30.3 µM, […]",52.57%
Cn1cc(-c2c(C#N)c(N)nc3c2CCc2[nH]ccc2-3)cn1,Percent Effect,"30.3 µM, […]",27.56%
CC(C)CN1C[C@H]2C[C@H](C(=O)N3CCCC3)[C@@H](C1)O2.O=C(O)C(F)(F)F,Percent Effect,"30.3 µM, […]",-50.57%
CN(C)CCN1CCN(C)c2nc(-c3ccccc3)ncc2C1=O,Percent Effect,"30.3 µM, […]",17.36%
CCc1ccc(-c2ncc3c(n2)N(C)CCN(CCN(C)C)C3=O)cc1,Percent Effect,"30.3 µM, […]",100.5%
COc1cccc(-c2ncc3c(n2)N(C)CCN(CCN(C)C)C3=O)c1,Percent Effect,"30.3 µM, […]",19.59%
Cl.O=C(O)[C@@H]1CCCN1c1nccc(Nc2ccccc2)n1,Percent Effect,"30.3 µM, […]",-31.15%
same,Percent Effect,"10 mM, 10 mM as filed; unlikely as a test dose",-16.56%
Cc1cc(F)ccc1-n1cc(O)c(C(=O)NCC2(O)CCC2)n1,Percent Effect,"30 µM, 30.03 µM",-18.18%
O=C(Cn1nnn(-c2cccs2)c1=O)N(CC1CCOC1)C1CC1 (centres undefined),Percent Effect,"30 µM, 30.03 µM",-28.27%
CCN(CC1CCOC1)C(=O)Cn1nnn(-c2cccs2)c1=O (centres undefined),Percent Effect,"30 µM, 30.03 µM",-61.65%
O=C(Cn1nnn(-c2cccs2)c1=O)NCC1CCOC1 (centres undefined),Percent Effect,"30 µM, 30.03 µM",53.07%
c1ccc(OCc2nc(CNCCn3cccn3)cs2)cc1,Percent Effect,"30.3 µM, […]",-9.773%
c1ccc(Cc2nc(CNCCn3cccn3)cs2)cc1,Percent Effect,"30.3 µM, […]",100.2%
Clc1ccc(Cc2nc(CNCCn3cccn3)cs2)cc1,Percent Effect,"30.3 µM, […]",19.22%
CC(Cn1cccn1)NCc1csc(COc2ccc(F)cc2)n1 (centres undefined),Percent Effect,"30.3 µM, […]",4.13%
Cc1cnn(CCNCc2csc(COc3ccccc3)n2)c1,Percent Effect,"30.3 µM, […]",54.15%
c1ccc(-c2nc(CNCCn3cccn3)cs2)cc1,Percent Effect,"30 µM, 30.03 µM",-63.26%
CC(Cn1cccn1)NCc1csc(COc2ccccc2)n1 (centres undefined),Percent Effect,"30.3 µM, […]",63.51%
CC(Cn1cccn1)NCc1csc(Cc2ccccc2)n1 (centres undefined),Percent Effect,"30.3 µM, […]",32.28%
Cc1cnn(CCCNCc2csc(COc3ccccc3)n2)c1,Percent Effect,"30.3 µM, […]",10.81%
CCS(=O)(=O)N1C[C@H]2C[C@H](C(=O)N(C)C)[C@@H](C1)O2,Percent Effect,"30 µM, 30.03 µM",9.915%
O=C(NCC(=O)N1CCN(c2ccccc2)CC1)c1sccc1C1CC1,Percent Effect,"30 µM, 30.03 µM",8.848%
CCC(=O)N1CCN(CCn2cccn2)c2ncccc2C1.O=C(O)C(F)(F)F,Percent Effect,"30.3 µM, […]",-68.7%
N#Cc1ccc(C(=O)N2CC[C@H]3[C@H]2CCN3CC2CC2)cc1.O=C(O)C(F)(F)F,Percent Effect,"30.3 µM, […]",-8.518%
Cc1ccccc1-c1cncc(C2CCN(S(=O)(=O)N(C)C)CC2)n1,Percent Effect,"30.3 µM, […]",23.75%
CCC(=O)N1CCCN(Cc2cc(F)cc(Br)c2)CC1,Percent Effect,"30 µM, 30.03 µM",-27.39%
CN1C[C@H]2CC[C@@H]1CN(C(=O)COCc1nc3cc(F)ccc3[nH]1)C2,Percent Effect,"30 µM, 30.03 µM",-9.559%
CC(C)(C)n1ncc2c1CCCC2NCc1ccsc1 (centres undefined),Percent Effect,"30 µM, 30.03 µM",-15.69%
O=C(NCc1cnc2n1CCN(Cc1nccs1)CC2)C1CCC1.O=C(O)C(F)(F)F,Percent Effect,"30.3 µM, […]",-21.25%
COCC(=O)N1CCC2(CC1)CN(CC1CC1)c1ccc(F)cc12,Percent Effect,"30.3 µM, […]",19.77%
Cc1csc2c(N3CCC(NCCCC4CCOC4)CC3)ncnc12 (centres undefined),Percent Effect,"30 µM, 30.03 µM",-28.35%
CCCc1cc(NCCCC2CCOC2)n2nccc2n1 (centres undefined),Percent Effect,"30.3 µM, […]",14.64%
CCCc1cc(CNC2CCN(c3nc4ccccc4s3)CC2)on1,Percent Effect,"30 µM, 30.03 µM",-8.839%
Clc1ccc2nc(N3CCC(NCCCC4CCOC4)CC3)sc2c1 (centres undefined),Percent Effect,"30.3 µM, […]",69.37%
Cc1n[nH]c(SCCNC2CCN(c3nc4ccccc4s3)CC2)n1,Percent Effect,"30 µM, 30.03 µM",-5.585%
Cn1ccnc1SCCNC1CCN(c2nc3ccccc3s2)CC1,Percent Effect,"30 µM, 30.03 µM",-14.43%
CCc1nccn1CCNC1CCN(c2nc3ccc(Cl)cc3s2)CC1,Percent Effect,"30.3 µM, […]",100.4%
CCS(=O)(=O)CCNC1CCN(c2nc3ccc(Cl)cc3s2)CC1,Percent Effect,"30.3 µM, […]",67.3%
Cc1csc2c(N3CCC(NCCc4ccnn4C)CC3)ncnc12,Percent Effect,"30 µM, 30.03 µM",-26.9%
Cc1nc(NC(=O)c2c(-n3cnnn3)sc(C)c2C)sc1C,Percent Effect,"30 µM, 30.03 µM",-45.39%
O=C(O)C(F)(F)F.O=C(O)C(F)(F)F.c1cncc(OCc2noc3c2CN(Cc2ccco2)CC3)c1,Percent Effect,"30 µM, 30.03 µM",-42.06%
Cc1noc(C)c1CN1CCn2cc(CN3CCCCC3)nc2C1.O=C(O)C(F)(F)F,Percent Effect,"30.3 µM, […]",-9.044%
CCN1CCN(C(=O)c2cc(-c3cccn3C)n[nH]2)[C@H]2CS(=O)(=O)C[C@H]21,Percent Effect,"30 µM, 30.03 µM",-16.48%
CC(C)N1CC[C@H]2[C@H](C[C@@H](Cn3cncn3)N2c2nccs2)C1.O=C(O)C(F)(F)F.O=C(O)C(F)(F)F,Percent Effect,"30.3 µM, […]",-43.04%
COc1cccc(CN(Cc2ncc[nH]2)Cc2ccco2)c1.O=C(O)CC(O)(CC(=O)O)C(=O)O,Percent Effect,"30.3 µM, […]",-10.96%
Cc1ccc([C@]2(O)CC[C@H]3CN(Cc4ccc(Cl)cc4Cl)C[C@H]32)nc1,Percent Effect,"30.3 µM, […]",-1.046%
CSc1ccc(CN2C[C@@H]3CC[C@@](O)(c4ccc(C)cn4)[C@@H]3C2)cc1,Percent Effect,"30.3 µM, […]",79.51%
Cc1ccc([C@]2(O)CC[C@H]3CN(Cc4cc(C)c(O)c(C)c4)C[C@H]32)nc1.O=C(O)CC(O)(CC(=O)O)C(=O)O,Percent Effect,"30.3 µM, […]",27.71%
CN1CC2(CCCN(Cc3nnc(-c4ccccc4)o3)CC2)OC1=O (centres undefined),Percent Effect,"30 µM, 30.03 µM",-20.69%
CCN(CC)C(=O)c1nnn(Cc2ccccc2)c1OC,Percent Effect,"30 µM, 30.03 µM",61.55%
COCCNC(=O)c1nnn(Cc2ccccc2)c1OC,Percent Effect,"30.3 µM, […]",3.67%
CCNC(=O)c1nnn(Cc2ccccc2)c1OC,Percent Effect,"30 µM, 30.03 µM",40.11%
CCc1nnc(SC2CCCN(c3cccc(F)c3)C2=O)n1C (centres undefined),Percent Effect,"30 µM, 30.03 µM",-37.32%
CCOCC1CN(CCN(C)C)Cc2cnn(CC3CCCC3)c21.O=C(O)C(F)(F)F.O=C(O)C(F)(F)F (centres undefined),Percent Effect,"30 µM, 30.03 µM",-10.76%
Cc1ccc(C(=O)N2CC[C@@H](N(C)C)[C@@H]2Cc2cnn(C)c2)cn1.O=C(O)C(F)(F)F.O=C(O)C(F)(F)F,Percent Effect,"30.3 µM, […]",-478.3%
CC(=O)c1ccc(N2CCCC(CO)(Cc3ccccc3C)C2)nc1 (centres undefined),Percent Effect,"30 µM, 30.03 µM",-6.304%
N#Cc1cccc(N2CCCC(CO)(CCOc3ccccc3)C2)n1 (centres undefined),Percent Effect,"30 µM, 30.03 µM",-42.71%
CC(=O)c1ccc(N2CCC(CO)(CCOc3ccccc3)CC2)nc1,Percent Effect,"30 µM, 30.03 µM",16.6%
OCC1(CCOc2ccccc2)CCCN(c2ccc(Cl)cn2)C1 (centres undefined),Percent Effect,"30 µM, 30.03 µM",-34.7%
N#Cc1ccc(N2CCCC(CO)(CCOc3ccccc3)C2)nc1 (centres undefined),Percent Effect,"30 µM, 30.03 µM",-38.44%
Nc1nccc(N2CCCC(CO)(CCOc3ccccc3)C2)n1 (centres undefined),Percent Effect,"30 µM, 30.03 µM",82.96%
CC(=O)c1ccc(N2CCCC(CO)(CCOc3ccccc3)C2)nc1 (centres undefined),Percent Effect,"30 µM, 30.03 µM",71.93%
CC(=O)c1ccc(N2CCCC(CO)(CCc3ccccc3)C2)nc1 (centres undefined),Percent Effect,"30 µM, 30.03 µM",50.39%
CC(=O)c1ccc(N2CCCC(CO)(Cc3ccccc3F)C2)nc1 (centres undefined),Percent Effect,"30 µM, 30.03 µM",-24.14%
O=C(O)C(F)(F)F.O=C1CCCN1Cc1ncn2c1CN(C(=O)N1CCCC1)CCC2,Percent Effect,"30.3 µM, […]",-52.13%
Cc1occc1C(=O)N1CCC2(CCCN(c3ncc(F)cn3)C2)C1.O=C(O)C(F)(F)F (centres undefined),Percent Effect,"30.3 µM, […]",-25.24%
O=C(NCCCNc1ccc(C(F)(F)F)cn1)c1ccc2c(c1)OCO2,Percent Effect,10 µM,-42.23%
Cc1ncc2c(n1)CN(c1ncnc3[nH]ccc13)CC2,Percent Effect,"30 µM, 30.03 µM",-13.69%
Cn1cc(N2CCC3(CCCN(Cc4ccc(F)cc4)C3)C2=O)cn1.O=C(O)C(F)(F)F (centres undefined),Percent Effect,"30 µM, 30.03 µM",66.19%
Cl.c1cnc(Nc2cncc(C3CCCN3)n2)cn1 (centres undefined),Percent Effect,"30.3 µM, […]",99.3%
Cc1ccc(-c2ccccc2CC2CNCCNC2=O)c(C)c1.Cl (centres undefined),Percent Effect,"30.3 µM, […]",25.6%
COc1ccccc1CN1CCCCC1c1n[nH]cc1-c1cc(C)no1.Cl (centres undefined),Percent Effect,"30.3 µM, […]",99.66%
Cc1nc(-c2ccc(F)cc2)cc(C2CCNCC2)n1,Percent Effect,"30.3 µM, […]",-5.19%
Cc1nc(CN2CCCC(CCc3cccc(C(F)(F)F)c3)C2)co1 (centres undefined),Percent Effect,"30.3 µM, […]",40.44%
O=C(C1=CCCC1)N1CCO[C@H]2[C@@H](Oc3ccccn3)CC[C@@H]21.O=C(O)C(F)(F)F,Percent Effect,"30 µM, 30.03 µM",21.55%
Cc1nc(NCc2cccnc2)cc(C2COCCN2)n1 (centres undefined),Percent Effect,"30.3 µM, […]",-2.285%
Cc1nc(CN2C(=O)C[C@@H]3[C@@H]2CCN3S(C)(=O)=O)cs1,Percent Effect,"30 µM, 30.03 µM",-13.69%
O=C(C1CCOCC1)N1CCc2ncc(CN3CCOCC3)n2CC1.O=C(O)C(F)(F)F,Percent Effect,"30.3 µM, […]",-405.3%
